# Screens: PubChem, several laboratories
# Shown are actives, neighbours in structure and some others; about 1.2% of the full set was active somewhere.
# NPR1 activator: GC-A stimulated cGMP production enhancers – HEK293 GC-A cells, cGMP TR-FRET, EC30 ANP, primary screen | Atrial natriuretic peptide receptor 1 (Homo sapiens), P16066 | 0% at EC30 ANP, 100% saturating ANP | AID 1671463, 2021 | activation, % at 10 µM | hit rate 0.14% among 370,000; in the data active = activation above about 40%
# Target sequence (P16066 whole entry, looked up): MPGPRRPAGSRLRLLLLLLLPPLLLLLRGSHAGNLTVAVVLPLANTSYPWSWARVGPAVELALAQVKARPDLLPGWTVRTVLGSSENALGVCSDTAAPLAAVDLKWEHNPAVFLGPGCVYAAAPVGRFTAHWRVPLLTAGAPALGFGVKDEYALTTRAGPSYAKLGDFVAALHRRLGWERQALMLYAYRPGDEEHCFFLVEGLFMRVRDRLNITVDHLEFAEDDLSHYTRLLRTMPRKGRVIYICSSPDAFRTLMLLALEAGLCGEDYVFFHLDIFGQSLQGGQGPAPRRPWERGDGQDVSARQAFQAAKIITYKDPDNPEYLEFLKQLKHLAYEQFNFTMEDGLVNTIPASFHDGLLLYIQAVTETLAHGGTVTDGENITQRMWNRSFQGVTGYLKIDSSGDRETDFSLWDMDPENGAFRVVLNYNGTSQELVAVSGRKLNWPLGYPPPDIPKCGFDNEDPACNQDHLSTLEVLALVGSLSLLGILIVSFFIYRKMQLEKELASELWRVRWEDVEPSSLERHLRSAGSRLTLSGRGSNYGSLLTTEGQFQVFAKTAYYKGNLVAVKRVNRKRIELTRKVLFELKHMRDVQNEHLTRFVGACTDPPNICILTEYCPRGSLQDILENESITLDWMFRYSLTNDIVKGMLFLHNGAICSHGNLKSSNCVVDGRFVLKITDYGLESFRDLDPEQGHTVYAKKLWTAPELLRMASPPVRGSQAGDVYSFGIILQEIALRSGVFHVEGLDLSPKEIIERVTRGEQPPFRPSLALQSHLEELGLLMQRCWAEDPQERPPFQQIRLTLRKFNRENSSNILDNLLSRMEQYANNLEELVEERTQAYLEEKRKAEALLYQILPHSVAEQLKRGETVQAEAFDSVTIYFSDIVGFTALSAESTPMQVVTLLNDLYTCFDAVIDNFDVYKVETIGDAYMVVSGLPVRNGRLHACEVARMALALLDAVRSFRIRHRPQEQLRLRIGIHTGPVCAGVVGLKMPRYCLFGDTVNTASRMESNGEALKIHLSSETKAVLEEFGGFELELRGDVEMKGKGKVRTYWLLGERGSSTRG
# NOD2-RIPK2 inh: NOD2-RIPK2 binding disruptors in cells, primary screen, fluorescence, CHO cells, BLA complementation; CCF4 ratio; inhibition, % at 4.98 µM; hit rate 0.38% among 360,000; in the data active = inhibition above about 21%;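 note: 0% = vehicle only and 100% = reference blocker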
# Neddyl block: inhibitors of cullin neddylation, primary screen, biochemical, TR-FRET, uHTS, NAE and Ubc12; NEDD8-conjugating enzyme Ubc12 (Homo sapiens) + NEDD8-activating enzyme E1 regulatory …; inhibition, % at 25 µM; hit rate 0.58% among 360,000; in the data active = inhibition above about 36%
# GC-B act: human GC-B receptor activators, primary screen, HEK293 GC-B cells, cGMP TR-FRET, EC30 CNP; Atrial natriuretic peptide receptor 2 (Homo sapiens), P20594; 0% at EC30 CNP, 100% saturating CNP; activation, % at 10 µM; hit rate 0.11% among 370,000; AID 1920062, 2024;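 active = activation at 10 µM reaching about 35% in either raw or pattern-adjusted values, limit read from the data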
# TLR4 MyD88 comp: inhibitors of TLR4-MyD88 association in cells, primary screen, cell-based, HeLa CL3-4, BLA complementation, FRET ratio; Toll-like receptor 4 (Homo sapiens) + Myeloid differentiation primary response protein …; HeLa CL3-4 TLR4/MyD88 BLA complementation; inhibition, % at 8.4 µM; hit rate 0.18% among 200,000; in the data active = inhibition above about 25%;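 note: 0% = vehicle and 100% = reference inhibitor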
# TLR9-MyD88 block: inhibitors of TLR9-MyD88 association in cells, primary screen, cell-based, CHO, BLA complementation, fluorescence; Toll-like receptor 9 (Homo sapiens) + Myeloid differentiation primary response protein …; inhibition, % at 4.98 µM; AID 504734, 2011; CCF4 FRET ratio; hit rate 0.21% among 340,000;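 active = inhibition above the mean over all tested compounds plus 3 SD, cut at about 21% in these data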;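 note: 0% = DMSO only wells and 100% = clavulanate BLA inhibitor control wells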
# NOD2 RIPK2 conf: NOD2-RIPK2 binding disruptors, retest, confirmation, fluorescence, CHO cells, BLA complementation, triplicate | CCF4 FRET | inhibition, % at 4.98 µM | hit rate 70% among 1,200 | shares compounds with NOD2-RIPK2 inh;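 active = mean inhibition across replicates above a set limit taken from the earlier primary screen, cut at about 21% in these data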;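 note: 0% = DMSO-only wells and the high end = clavulanate BLA-blocked wells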
# NOD2 BLA counter: NOD2-RIPK2 counterscreen BLA reporter activity | hit rate 57% among 1,200 | inhibition, % at 4.98 µM | AID 624371 | shares compounds with NOD2-RIPK2 inh | CHO BLA reporter, CCF4 FRET ratio;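 active = mean inhibition above the low-control mean inhibition plus three low-control SD, cut at about 11% in these data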;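 note: 0% = DMSO only wells and 100% = clavulanate high control wells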
# Starred values were filed as active, the others as inactive; i = inactive; x = no result given; ! = not confirmed by another sample.
SMILES,NPR1 activator,NOD2-RIPK2 inh,Neddyl block,GC-B act,TLR4 MyD88 comp,TLR9-MyD88 block,NOD2 RIPK2 conf,NOD2 BLA counter
CCOC(=O)C1CCN(S(=O)(=O)c2ccc3c4c(cccc24)C(=O)N3CC)CC1,4,24*,x,1,x,-1,24*,24*
Cc1cc(NC(=O)CSc2nc(-c3ccco3)cc(C(F)(F)F)n2)no1,-1,12,-18,-2,-3,1,x,x
Cc1ccc(-c2nc3ncccn3c2NC(=O)Nc2ccc(F)cc2)cc1,5,x,x,4,x,x,x,x
O=C(OCc1cc(=O)n2ccsc2n1)c1ccccc1O,-3,-9,16,4,x,-6,x,x
N#CC(=C1C=CC(=NO)C(Cl)=C1)c1ccc(Cl)cc1,4,42*,-10,3,x,8,26*,23*
CC(=O)Nc1ccc(N2C(=O)c3cccc4c(O)ccc(c34)C2=O)cc1,1,27*,i,3,x,17,25*,28*
O=C(Nc1nc2n(n1)C(c1ccccc1)C=C(c1ccccc1)N2)c1ccco1 (configuration not stated),6,-1,7,0,6,-5,x,x
C#CCCCN([C@H](C(=O)OC)C(C)C)S(=O)(=O)c1ccccc1Br,-8,x,x,-7,x,x,x,x
Cc1ccc(S(=O)(=O)c2ccc([N+](=O)[O-])cn2)cc1,9,70*,1,4,x,-5,54*,-3
N#CC1=C(N)Oc2cc(N)ccc2C1c1ccccc1Cl (configuration not stated),38,28*,x,5,x,-4,-2,-1
OC[C@@H]1[C@@H](c2ccc(Cl)cc2)C(c2ccccc2)=NN1c1ccccc1,12,8,x,-6,x,-7,x,x
O=C(Nc1ccccc1)C1=C[C@@H](c2ccc(C(F)(F)F)cc2)C[C@@H](OCc2ccc(CO)cc2)O1,-2,22*,-9,1,-1,-4,0,4
O=[N+]([O-])c1ccc(NN=Cc2ccc(O)cc2O)nc1,-3,22*,-24,-9,x,5,8,15*
CCc1cccc(CC)c1N1C(=O)C2=C(SCCCS2)C1=O,-8,40*,4,-4,x,16,35*,38*
CCCCNc1c(-c2ccc(OC)c(SC3CCCCC3)c2)nc2ccc(C)cn12,13,53*!,x,10,x,-7,20,10
Cc1cccc(C)c1NS(=O)(=O)c1ccc(-c2cnc(C3CC3)o2)cc1,-3,23*,-2,12,x,-2,10,-4
Cc1cccc(-c2cccc3c4c([nH]c23)[C@@H]2C[C@H](N(C)C(=O)NC3CCCCC3)[C@H]([C@H](C)O)CN2CC4)c1,-5,x,x,-1,x,x,x,x
O=C(CN1c2cccc3cccc(c23)S1(=O)=O)Nc1ccccc1F,-6,2,36,-1,x,3,x,x
COc1ccc(Nc2nc(C)nc3c2oc2ccccc23)cc1,5,-6,x,1,x,0,x,x
COc1ccccc1NC(=O)OC1CCC12CCCCC2 (configuration not stated),-2,x,x,1,x,x,x,x
O=C1OCCC1Sc1nc2ccccc2s1 (configuration not stated),0,-2,-3,2,-2,-1,x,x
CC(C)CNc1cccc2c1S(=O)(=O)N(Cc1cn(Cc3ccc(C(F)(F)F)cc3)nn1)Cc1ccccc1O2,3,x,x,9,x,x,x,x
Cc1ccc(/C=C2\Oc3c(ccc(O)c3CN3CCN(C)CC3)C2=O)cc1,2,29*,21,2,12,12,21,25*
CCOC(=O)Cc1csc(-n2sc3ccccc3c2=O)n1,5,16,-192,10,13,-3,x,x
COCC(=O)NCCc1ccc(S(N)(=O)=O)cc1,-3,-3,6,2,-1,-8,x,x
SMILES,NPR1 activator,NOD2-RIPK2 inh,Neddyl block,GC-B act,TLR4 MyD88 comp,TLR9-MyD88 block,NOD2 RIPK2 conf,NOD2 BLA counter
N#CCCn1cc(C(=O)CN2C(=O)C(=O)N(C3CCCC3)C2=O)c2ccccc21,3,1,4,-1,x,-2,x,x
OC[C@@H]1[C@@H](c2ccc(F)cc2)C(c2cccc(Cl)c2)=NN1c1ccccc1,0,29*,x,-9,x,2,30*,54*
CC(=O)OC[C@]12CC[C@H]3[C@@](C)(CC[C@H]4C(C)(C)CCC[C@]34C)[C@@H]1CC(C1=CC(=O)OC1O)O2 (some centres not stated),-8,46*,-2,-7,x,x,49*,21*
CNC(=O)c1nnsc1S(=O)(=O)c1ccc(Cl)cc1,9,85*,1,21,13,41*,80*,9
Cc1[nH]n(-c2ccccc2)c(=O)c1C=Nc1cccc2cccnc12,3,32*,-3,-1,12,19,35*,32*
COc1ccc(C(=O)Nc2ccc(NC(=O)c3cccs3)c(OC)c2)cc1Cl,-4,7,x,0,11,0,x,x
CCOc1ccc(C2=Nc3ccc(Br)cc3C(c3ccc(N4CCOCC4)cc3)=NN2)cc1,3,4,x,-7,-5,-10,x,x
Cc1ccc(S(=O)(=O)N2CCC(C(=O)NNC(=O)c3ccccc3O)CC2)cc1C,-1,-7,35,3,x,-2,x,x
CC(=O)Oc1c(-c2ccco2)oc2ccccc2c1=O,4,28*,46*,1,8,20,31*,30*
Cc1cc(SC#N)cc(C)c1NC(=O)CCl,18,31*,-3,19,13,10,28*,-1
